LDHA inh – inhibitors of human lactate dehydrogenase A | P00338 | 480,000 compounds, 0.15% hits | purified LDHA, NADH/diaphorase-resazurin fluorescence; active compounds read low | activity change, % (values are at about 110 or 230 µM); in the data active = activity change below about -30%; inconclusive = mostly about -25% to -30%;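 also: plate controls were DMSO wells for no effect and wells without enzyme for full effect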
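Enzyme activity of human lactate dehydrogenase 5 (2 nM; 0.06 mM NADH, 0.2 mM pyruvate, 5 min, RT) is measured via a resazurin/diaphorase fluorescence readout of residual NADH.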
A549 tox – kills or reduces viability of A549 cells in Nrf2 counter-screen; A549 ARE-Fluc cells, CellTiter-Fluor viability, 18-24 h; Potency, µM (top dose mostly 46 µM), for inactives: at the top dose activity change, negative = cytotoxicity, hits mostly inhibitors; 390,000 compounds, 0.16% hits; AID 504648; also: potency is read from the fitted curve at half-maximal effect; % is scaled to controls: 0 for no effect and ±100 for the full control effect
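A549 ARE_Fluc cells in 5% FBS OPTI-MEM were exposed to compounds in concentration-response for 18-24 h at 37 deg C. Viability was read by CellTiter-Fluor fluorescence (Ex 405/Em 525) after 30 min, before the luciferase read.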
Nrf2 inh – inhibitors of Nrf2 signaling | A549 ARE-Fluc reporter, luciferase luminescence, 18-24 h | Potency, µM (titrated, usually from 46 µM), for the others: top-dose activity change, negative = inhibition, usual class: inhibitors | 360,000 compounds, 2.1% hits; also: potency is read from the fitted curve at half-maximal effect; % is scaled to controls: 0 for no effect and ±100 for the full control effect; nearly all actives have a fitted effect of over 60% in size
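Nrf2 function is reported as luminescence of an ARE-controlled luciferase in A549 cells. Compounds were tested at several concentrations, and a CellTiter-Fluor read on the same wells flagged cytotoxicity.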
12-LOX inh – blocks human arachidonate 12S-lipoxygenase | P18054 | purified 12hLO, xylenol orange hydroperoxide absorbance | Potency, µM (highest dose often 108 µM), for inactives: top-dose activity change, negative = inhibition, most hits filed as inhibitors | 580,000 compounds, 1.1% hits | AID 1671190; also: potency is read from the fitted curve at half-maximal effect; % is scaled to controls: 0 for no effect and ±100 for the full control effect
Target sequence (P18054 whole entry, looked up): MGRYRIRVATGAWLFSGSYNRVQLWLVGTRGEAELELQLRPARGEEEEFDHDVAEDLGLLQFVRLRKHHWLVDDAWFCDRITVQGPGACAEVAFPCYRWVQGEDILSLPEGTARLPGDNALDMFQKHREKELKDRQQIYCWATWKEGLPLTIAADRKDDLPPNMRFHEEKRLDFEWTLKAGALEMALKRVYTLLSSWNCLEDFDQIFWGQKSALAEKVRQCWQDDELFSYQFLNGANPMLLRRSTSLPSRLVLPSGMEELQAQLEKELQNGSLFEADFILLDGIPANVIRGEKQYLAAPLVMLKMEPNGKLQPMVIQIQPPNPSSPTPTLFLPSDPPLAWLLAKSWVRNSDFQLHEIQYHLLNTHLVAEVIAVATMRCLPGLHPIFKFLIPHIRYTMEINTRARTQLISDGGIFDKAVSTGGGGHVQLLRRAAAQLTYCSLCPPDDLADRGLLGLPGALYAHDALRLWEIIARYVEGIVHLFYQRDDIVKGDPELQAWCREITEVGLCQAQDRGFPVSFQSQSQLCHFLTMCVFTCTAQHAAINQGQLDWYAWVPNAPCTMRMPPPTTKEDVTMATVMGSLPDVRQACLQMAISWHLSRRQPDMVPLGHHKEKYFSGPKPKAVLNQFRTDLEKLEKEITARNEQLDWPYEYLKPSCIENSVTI
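Purified human 12hLO (150 nM final) in 25 mM Hepes, 0.01% Triton X-100, pH 7.0 was preincubated 15 min at room temperature with compound. Then 40 uM arachidonic acid was added, 30 min. Hydroperoxide was read by Fe-XO absorbance ratio 573/405 nm.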
mIDH1 inhibitor – human IDH1 R132H inhibition. O75874. IDH1-R132H enzyme, NADPH consumption, diaphorase/resazurin fluorescence. Potency, µM (titrated, usually from 76.6 µM), without a hit: at the top dose activity change, negative = inhibition, hits mostly inhibitors. 390,000 compounds, 0.093% hits. AID 602179; also: potency is read from the fitted curve at half-maximal effect; % is scaled to controls: 0 for no effect and ±100 for the full control effect; nearly all actives have a fitted effect of over 65% in size
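IDH1-R132H (0.5 ug/mL dispensed) in pH 7.5 Tris buffer was preincubated 30 min with compound, then given a substrate mix of 0.016 mM NADPH and 2 mM alpha-KG for 80 min at room temperature; remaining NADPH was read by diaphorase/resazurin fluorescence.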
Nrf2 ARE act – Nrf2 pathway activation; AREc32 ARE-luciferase reporter (MCF7-derived line), luminescence, 24 h; Potency, µM (doses to about 46.1 µM), without a hit: top-dose activation, usual class: activators; 410,000 compounds, 0.31% hits; AID 624171; also: potency is read from the fitted curve at half-maximal effect; % of control where 0% means no effect; nearly all actives have a fitted effect of over 65% in size
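For detection, Steady-Glo was added and plates sat 30 min at RT; before that, AREc32_Fluc cells grown overnight in OPTI-MEM/5% FBS had been treated with 23 nL compound for 24 hr at 37 deg C.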
Numbers without * were called inactive; ? = inconclusive; nt = no result given; ! = not active in a repeat; [ ] = dose if it differs, or a comment. Sampled rows, rich in hits. Any-hit rate of the full collection: about 2.7%. Unless noted, calls follow the shape of the dose curve; as a rule, active = well fitted curve in the direction sought with a large enough effect; inconclusive = small, poorly fitted or top-dose-only effect, or another doubt; inactive = no such curve, though single readings can be large; an effect the other way counts as inactive or inconclusive.

SMILES	LDHA inh	A549 tox	Nrf2 inh	12-LOX inh	mIDH1 inhibitor	Nrf2 ARE act
Cc1cccc(-c2nc3cc([N+](=O)[O-])ccc3o2)c1	-3	-11%	?	2%	4%	10µM*
N#Cc1c(N)n[nH]c1CCCNC(=O)c1cc(-c2ccco2)nc2ccccc12	-2	nt	nt	20µM*	nt	nt
CC1(C)Cc2c(sc3c2c(N)nc(=S)n3Cc2ccccc2)CO1	nt	nt	nt	14%	nt	nt
COc1ccc2c(=O)c(-c3ccccc3)coc2c1C	0	nt	nt	32µM*	nt	nt
COc1ccc(NC(=O)C=C(C)C)cc1OC1CCCC1	13	nt	nt	16%	nt	nt
CC(Nc1nc(-c2ccncc2)nc2ccccc12)c1ccc2c(c1)OCO2 (stereo not given)	-1	nt	nt	4%	nt	nt
CCCCCn1nc(C(=O)N2CCCC(c3nc4ccccc4s3)C2)c2ccccc2c1=O (stereo not given)	-7	nt	nt	31%	nt	nt
CCOC(=O)Cc1csc(NC(=O)c2nc(-c3ccccc3)oc2C)n1	-1	nt	nt	21%	nt	nt
O=C1c2ccccc2C(=O)N1N(c1ccccc1)c1ccccc1	-4	-9%	5%	-8%	3%	0%
COc1ccc(CCNC(=O)c2ccc3c(c2)CCN3S(C)(=O)=O)cc1	0	3%	-17%	-16%	-14%	0%
COc1ccc(C2CC(=O)N3CN(Cc4ccco4)CSC3=C2C#N)cc1 (stereo not given)	35	nt	6%	?	10%	0%
CN(C)S(=O)(=O)c1cccc(NC(=S)NNC(=O)c2cc3ccccc3cc2O)c1	7	2%	-5%	35µM*	-2%	-1%
COc1ccccc1-n1cc(-c2ccccc2)c2c(=S)nc[nH]c21	-6	-15%	2%	45µM*	0%	1%
CCOc1cc(C2NN=C(c3ccccc3)S2)ccc1OCc1ccc(F)cc1 (stereo not given)	-1	-2%	?	?	5%	11µM*
COC(=O)c1ccc(OC)c(CSc2nnc(COc3ccc(OC)cc3)o2)c1	1	nt	13µM*	-6%	5%	1%
Cc1ccc(NC(=O)c2ccc(F)cc2)cc1S(=O)(=O)N1CCCCCC1	0	-9%	?	-7%	-7%	4%
C#Cc1cccc(NC(=O)c2n[nH]c(=O)c3ccccc23)c1	2	nt	nt	-17%	nt	nt
CCCC(=O)OCCNc1cc(SCc2ccco2)c2nonc2c1[N+](=O)[O-]	17	?	-10%	?	2%	?
O=C(Cn1sc2ccccc2c1=O)NC12CC3CC(CC(C3)C1)C2	-10	-1%	15%	nt	2%	13µM*
Cc1nc(NC2CCCC2)sc1C(=O)NCCC(C)C	-3	nt	nt	20µM*	nt	nt
C=C(C)c1c(-c2ccc(OC)cc2)noc1C(C)(C)O	1	nt	nt	7%	nt	nt
CCNc1cc(C)ccc1C	11	nt	nt	?	nt	nt
Cc1ccc(OCC(=O)N(Cc2ccco2)Cc2ccco2)cc1	-6	4%	8%	0%	4%	8%
Cc1ccc(-c2ccc(=O)n(CC(=O)Nc3c(C)cccc3C)n2)cc1S(=O)(=O)N1CCCCC1	6	nt	nt	?	nt	nt
CCn1cc(S(=O)(=O)Nc2ccn(Cc3ccccc3F)n2)c(C)n1	-6	nt	nt	27%	nt	nt
SMILES	LDHA inh	A549 tox	Nrf2 inh	12-LOX inh	mIDH1 inhibitor	Nrf2 ARE act
Cc1ccc(-c2cc(C(=O)OCC(=O)N(C)c3c(N)n(Cc4ccccc4)c(=O)[nH]c3=O)c3ccccc3n2)o1	-6	0%	3%	7.1µM*	4%	4%
C/C(=N/Nc1ccccc1C(F)(F)F)c1cccs1	3	nt	nt	-111%	nt	nt
N#Cc1ccccc1OCC(=O)Nc1nc(-c2ccccn2)cs1	0	nt	nt	35µM*	-1%	14%
COC(=O)C1=C(C(=O)OC)SC(=C(Cl)C(=S)Nc2ccccc2)S1	6	nt	nt	?	nt	nt
S=C(NCCc1ccccc1)Nc1ccccn1	-8	?	3%	22µM*	2%	3%
O=C(c1cccc(S(=O)(=O)N2CCOCC2)c1)N(Cc1ccco1)C1CC1	-9	nt	nt	12%	nt	nt
Cc1ccc(NC(=O)c2ccc(OC(F)(F)F)cc2)cc1S(=O)(=O)N(C)C	-4	-6%	12µM*	-12%	4%	4%
Cc1sc2ncnc(N(C)CCc3ccccn3)c2c1C	-32*	3%	-19%	?	-1%	-1%
CCOC(=O)C1=C(C)N=c2s/c(=C\c3ccc(O)c([N+](=O)[O-])c3)c(=O)n2C1c1ccccc1OC (stereo not given)	-8	-25%	-11%	?	-12%	0%
COc1ccc2cc(/C=C3\SC(=S)NC3=O)c(N3CCOCC3)nc2c1	1	18µM*	21µM*	?	-14%	2%
COc1ccc(CN2CCn3c(nnc3C3CCNCC3)C2)cc1	nt	nt	nt	10%[6.33 µM]	nt	nt
CC(CCc1ccc(O)cc1)NCCc1ccc(O)c(O)c1 (stereo not given)	-5	-3%	10%	1.4µM*!	0%	6%
CCN(CC)CCC(c1cc(OC)c(OC)c(OC)c1)c1c(OC)cc(OC)c2ccc(=O)oc12 (stereo not given)	5	15µM*!	10%	10%	-1%[38.3 µM]	10%
COc1ccc(-c2nc(NC(=O)Cn3ccc(C(F)(F)F)n3)sc2C)cc1	5	?	21µM*	143%	0%	2%
CCN(CC)c1ccc(/C=N/NC(=O)Nc2ccccc2)cc1	1	?	?	-7%	0%	14%
S=c1[nH]nc(-c2cc3c(s2)-c2ccccc2CC3)o1	-17	?	15%	40µM*	-2%	11%
O=C(COc1ccccc1-c1noc(COc2ccccc2)n1)N1CCCCCC1	3	nt	nt	8%	nt	nt
CN1CCN(C(c2ccc(F)cc2)c2ccc3cccnc3c2O)CC1 (stereo not given)	-2	2%	-18%	nt	0%	0%
Cc1nn(-c2cccc(Cl)c2)c2nc(-c3ccco3)cc(C(=O)O)c12	-2	0%	-4%	40µM*	0%	8%
O=C(c1ccc(N2CC3CC(C2)[C@H]2CCCC(=O)N2C3)nc1)N1CCN(c2ccc(Cl)cc2)CC1 (stereo not given in full)	nt	nt	nt	9%	nt	nt
COc1cccc(C2=CC(=O)CC(c3ccco3)C2)c1 (stereo not given)	1	-5%	14%	35µM*	0%	10%
CC(=O)Oc1cc2c(cc1Cl)C(c1cccs1)CC1(CC(C)(C)NC(=S)N1)O2 (stereo not given)	-7	4%	?	32µM*	7%	3%
O=C(O)c1ccc(-n2cccc2/C=N\NC(=O)c2cc3cc(Br)ccc3o2)cc1	-5	-4%	0%	35µM*	6%	0%
CCOC(=O)N1CCN(C(=O)c2ccc(NS(=O)(=O)c3ccc(C)cc3)cc2)CC1	-2	-7%	?	34%	4%	0%
O=C(Nc1cc(-c2nc3ncccc3o2)ccc1Cl)c1cccs1	-10	-8%	-2%	5%	0%	6.3µM*
CC(OC(=O)/C=C/c1ccco1)C(=O)Nc1cccc([N+](=O)[O-])c1 (stereo not given)	-2	1%	?	-26%	-3%	?

Source: PubChem BioAssay
